In PubChem BioAssay one finds composite z-score and z-score data, which are given here for eleven molecules.

Experiment [1] deals with Human papillomavirus type 1a protein E7 (residues 44-93). Put plainly: HPV1a E7 fragment binders on microarrays, primary screen, biochemical, small-molecule microarray, residues 44-93, 635 nm fluorescence (AID 1108).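 Further: E7 fragment applied at 1 µg/mL in TBST for 1 h at 4 C; score combines spot fluorescence with its signal to noise ratio.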 The following applies: small-molecule microarray binding, fluorescence 635 nm; higher = more signal.
Experiment [2] is described as follows: modulators of HCV replicon luciferase signal, primary screen, HCV replication inhibitor project, Huh7 cells, luciferase reporter (AID 1109).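 Further: huh7 hepatoma cells harbouring a luciferase neomycin HCV replicon reporter; luciferase luminescence as measure of HCV replicon replication; test concentration not given here.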 As to conditions: 48 h, higher = more signal.
For experiment [3], the target named is Left-right determination factor 2 (Homo sapiens) (UniProt O00292). Nature of the experiment: LEFTY2 binders on small-molecule microarrays, primary screen, biochemical, small-molecule microarray, 635 nm fluorescence scan (AID 1110). The following applies: LEFTY2 binding, higher = more signal.
Sequence of Left-right determination factor 2 (Homo sapiens) (O00292 whole entry, looked up): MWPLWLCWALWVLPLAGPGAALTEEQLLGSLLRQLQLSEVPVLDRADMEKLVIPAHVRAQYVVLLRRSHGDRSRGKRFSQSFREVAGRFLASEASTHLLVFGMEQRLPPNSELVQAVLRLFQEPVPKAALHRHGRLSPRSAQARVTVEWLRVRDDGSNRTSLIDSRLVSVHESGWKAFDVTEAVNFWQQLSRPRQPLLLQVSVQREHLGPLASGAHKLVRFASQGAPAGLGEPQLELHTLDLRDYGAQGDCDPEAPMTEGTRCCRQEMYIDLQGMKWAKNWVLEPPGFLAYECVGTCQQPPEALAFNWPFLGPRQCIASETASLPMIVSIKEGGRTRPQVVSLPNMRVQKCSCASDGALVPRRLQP
For experiment [4], the target named is Calmodulin-1 (Homo sapiens) (UniProt P0DP23). Nature of the experiment: CALM1 binders on microarrays, EGTA buffer, profiling panel, biochemical, small-molecule microarray, Cy5-labelled CALM1 (AID 1111).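 Further: labelled calmodulin applied in Tris saline Tween buffer holding calcium plus EGTA and DTT.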 As to conditions: Cy5-CALM1 binding fluorescence, higher = more signal.
Experiment [5] shares this target. Nature of the experiment: calcium-bound CALM1 binders on microarrays, profiling panel, artefact control for SMM control-protein annotation, biochemical, small-molecule microarray, Cy5-labelled CALM1, plus calcium (AID 1112).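 Further: score merges spot fluorescence with signal to noise from triplicate slides.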 As to conditions: Cy5-CALM1 binding fluorescence, higher = more signal.
Experiment [6] in a line: small-molecule microarray binders of probe aWnt5a, primary screen, biochemical, biotinylated probe, 635/667 nm fluorescence (AID 1113).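 Further: score merges 667 nm fluorescence intensity with signal-to-noise per printed feature.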 The following applies: higher = more signal.
A short description of experiment [7]: small-molecule microarray binders of probe aShh, primary screen, biochemical, biotinylated probe, 635/667 nm fluorescence (AID 1114).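 Further: probe is biotin-labelled aShh protein from a stem cell growth factor screen; measures binding of labelled protein to compounds printed on the slide; score merges feature fluorescence at 667 nm with signal-to-noise.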 As to conditions: higher = more signal.
Experiment [8] in a line: small-molecule microarray binders of probe aNog, primary screen, biochemical, biotinylated probe, 635/667 nm fluorescence (AID 1115).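 Further: probe is biotinylated aNog protein used at 0.15 µg/mL for 1 h at 4 C; z-score combines 667 nm fluorescence of each spot with its signal to noise.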 As to conditions: higher = more signal.
Experiment [9] concerns the target Torsin-1A-interacting protein 1 (Homo sapiens) (UniProt Q5JTV8). Nature of the experiment: LAP1 binders from COS7 cell lysate, primary screen, small-molecule microarray, 635/667 nm fluorescence (AID 1116). As to conditions: COS7-hLAP1 lysate binding, 635 nm fluorescence, higher = more signal.
Experiment [10] concerns the target Alpha-bungarotoxin (Bungarus multicinctus) (UniProt P60615). Nature of the experiment: alpha-bungarotoxin binders on microarray, profiling panel, artefact control for SMM control protein annotation, biochemical, small-molecule microarray, Alexa647 label, 635/667 nm fluorescence (AID 1117). As to conditions: alpha-BTX-A647 binding fluorescence, higher = more signal.

Sequence of Alpha-bungarotoxin (Bungarus multicinctus) (P60615 whole entry, looked up): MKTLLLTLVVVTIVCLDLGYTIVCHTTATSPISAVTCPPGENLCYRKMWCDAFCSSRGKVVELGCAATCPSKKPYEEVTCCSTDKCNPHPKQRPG
Sequence of Torsin-1A-interacting protein 1 (Homo sapiens) (Q5JTV8 whole entry, looked up): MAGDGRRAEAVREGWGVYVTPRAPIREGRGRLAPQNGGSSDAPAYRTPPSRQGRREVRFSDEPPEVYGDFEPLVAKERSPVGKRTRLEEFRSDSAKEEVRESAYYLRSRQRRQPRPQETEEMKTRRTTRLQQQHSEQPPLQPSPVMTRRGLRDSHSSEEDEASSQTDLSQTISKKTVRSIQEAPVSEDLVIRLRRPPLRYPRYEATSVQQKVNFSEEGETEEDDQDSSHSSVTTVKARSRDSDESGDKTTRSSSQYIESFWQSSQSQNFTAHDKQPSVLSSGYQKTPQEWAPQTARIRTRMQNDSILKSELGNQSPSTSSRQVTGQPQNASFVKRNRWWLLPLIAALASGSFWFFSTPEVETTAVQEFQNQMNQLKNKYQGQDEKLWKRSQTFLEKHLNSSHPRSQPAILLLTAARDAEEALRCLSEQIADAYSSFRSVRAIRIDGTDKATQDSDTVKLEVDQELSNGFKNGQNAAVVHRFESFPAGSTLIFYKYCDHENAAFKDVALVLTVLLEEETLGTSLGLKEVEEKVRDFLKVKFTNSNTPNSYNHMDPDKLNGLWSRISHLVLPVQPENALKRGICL

As to `CCCC[C@@H]1C[C@H]1[C@@H](NC(=O)c1cccs1)c1ccc(-c2ccccc2)cc1`, the composite z-score in [1] is 0.495; in experiment [3], -0.0554; in experiment [4], 0.362; in experiment [5] it was 0.295; in experiment [6], -0.0704; in experiment [7], -0.138. In addition, the composite z-score in experiment [8] is 0.103; in [9], 0.254; in experiment [10], -0.474. Also, the z-score in experiment [2] is -2.05.

For `CO[C@H]1O[C@H](CO)[C@@H](OC(=O)Nc2ccc(C(F)(F)F)cc2)[C@H](OC(=O)Nc2ccc3c(c2)OCO3)[C@@H]1OC(=O)Nc1ccc2c(c1)OCO2`, the composite z-score is 0.335 in experiment [1]; 0.819 in experiment [3]; 0.784 in experiment [4]; -0.764 in experiment [5]; 0.101 in experiment [6]; 0.221 in [7]. The figures for the composite z-score in [8], in experiment [9] and in experiment [10] were 1.71, 1.34 and 0.943, respectively. The same molecule gave a z-score in [2] of -2.44.

On to `O=C(N1CCCCC1)[C@]1(Cc2ccccc2)N=C(c2ccc(OCCCO)cc2)O[C@@H]1c1ccccc1`, for which the composite z-score is 1.42 in experiment [1]; 0.0931 in experiment [3]; 1.48 in experiment [4]; 0.516 in [5]; 0.0744 in experiment [6]; 0.446 in [7]. For the same molecule, the composite z-score came to 0.85 in experiment [8], 0.252 in experiment [9] and 0.977 in experiment [10]. In addition, the z-score in [2] was -3.4.

As to `C[C@@]1([C@@H](NC(=O)c2ccc(-c3ccccc3)cc2)c2ccc(Cl)cc2)C[C@H]1C1CCCCC1`, the composite z-score came out at 1.34 in [1]; 0.279 in experiment [3]; 1.42 in experiment [4]; 1.2 in [5]; 0.0879 in experiment [6]; 0.603 in [7]. The composite z-score in experiment [8] was 1.03; in experiment [9], 0.667; in [10], 1.17. The molecule also came in with a z-score in [2] of -1.18.

As to `CNS(=O)(=O)c1ccc(C)cc1`, the composite z-score is 0.899 in experiment [1]; 0.804 in [3]; -0.206 in experiment [4]; -0.263 in experiment [5]; -0.169 in [6]; -0.504 in experiment [7]. In addition, the composite z-score was -0.138 in experiment [8], -0.312 in [9] and 0.514 in [10]. The same molecule showed a z-score in experiment [2] of -0.376.

`COCCOC(=O)N1C(=O)[C@@]2(c3cc(C#CCC(C(=O)OC)C(=O)OC)ccc31)[C@H](c1ccccc1OCCO)N1[C@H](c3ccccc3)[C@H](c3ccccc3)OC(=O)[C@H]1[C@@H]2C(=O)NC[C@H](O)c1ccccc1`: the composite z-score was found to be 0.948 in experiment [1]; 1.44 in experiment [3]; 0.832 in experiment [4]; 0.277 in [5]; 0.0718 in experiment [6]; 0.275 in experiment [7]. The composite z-score in experiment [8] was determined as 0.237; in [9], 0.876; in experiment [10], 0.926. For the same molecule, the z-score in experiment [2] was -2.28.

Consider `O=C(c1ccccc1)N1C(=O)[C@]2(COC(c3ccc(OCCCO)cc3)=N2)Cc2ccccc21`, for which the composite z-score in experiment [1] was 1.04; in experiment [3], 0.448; in experiment [4], 1.8; in [5] it was 0.106; in experiment [6], -0.0303; in experiment [7], -0.321. Besides, the composite z-score in experiment [8] was determined as 1.13; in experiment [9], 1.84; in experiment [10], 2.29. For the same molecule, the z-score in [2] is -1.14.

With `COc1ccc(C#Cc2ccc3c(c2)[C@]2(C(=O)N3)[C@H](C(=O)Nc3nc4ccccc4s3)[C@H]3C(=O)O[C@H](c4ccccc4)[C@H](c4ccccc4)N3[C@@H]2c2ccc(O)cc2)cc1`, the composite z-score in experiment [1] stood at 1.42; in experiment [3], 0.653; in experiment [4], 1.7; in experiment [5], 0.782; in experiment [6], 0.383; in [7], 1.3. The composite z-score in [8] was 2.23; in experiment [9] it was 0.934; in experiment [10], 1.66. In addition, in experiment [2], the z-score is -1.04.

As to `COC(=O)[C@@]1(Cc2ccccc2)[C@H]2c3cc(C(=O)N4CCCC4)n(Cc4ccc(S(C)(=O)=O)cc4)c3C[C@H]2CN1C(=O)c1ccccc1`, the composite z-score in experiment [1] is 0.97; in experiment [3], 0.711; in [4] it was 2.61; in [5], 1.35; in experiment [6], -0.0965; in experiment [7] it was -0.34. The figures for the composite z-score in experiment [8], in [9] and in experiment [10] were -0.232, 1.86 and 0.863, respectively. This molecule also gave a z-score in experiment [2] of -2.02.

Take `COCCOC(=O)N1C(=O)[C@@]2(c3cc(C#CC4(O)CCCCCC4)ccc31)[C@H](c1ccccc1OCCO)N1[C@H](c3ccccc3)[C@H](c3ccccc3)OC(=O)[C@H]1[C@@H]2C(=O)N1CCN(c2ncccn2)CC1`: the composite z-score in experiment [1] was 0.0525; in experiment [3], 0.46; in experiment [4] it was 0.156; in [5] it was -0.0855; in [6] it was -0.0944; in experiment [7], 0.0328. The composite z-score was found to be 0.612 in experiment [8], 1.35 in experiment [9] and 0.509 in [10]. In addition, the z-score in experiment [2] was -2.18.

For `CCCC[C@@H]1C[C@H]1[C@@H](NC(=O)c1ccccc1)c1ccc(C(=O)OC)cc1`, the composite z-score in experiment [1] was -0.541; in experiment [3], -1.9; in [4], 0.155; in [5], 0.685; in [6], -0.0236; in experiment [7], -0.0849. The composite z-score is -1.02 in experiment [8], -0.679 in experiment [9] and -0.0885 in experiment [10]. This molecule also showed a z-score in experiment [2] of -1.15.
